# Several values for one entry are separate records, joined by “and”; a condition that tells them apart may be missing. Equal values may be shown once. Records with an inconclusive call do not appear. Activity calls are given as the source filed them.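 Rule for the calls, unless noted: active = normalized viability below 100% at a tested concentration; inactive = the rest.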
# Key:
# [1] = P. berghei load reduction in hepatocytes – cell-based, HepG2, luciferase luminescence, HepG2 viability, primary screen (AID 624349; in the data active = parasite load remaining mostly below about 12%, no sharp cut-off; inactive = mostly above about 10%;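 note: 100% = mean of DMSO negative control wells on the same plate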); conditions: P. berghei liver stage in HepG2, luciferase luminescence, concentration not given here; parasite load remaining: stronger effect = lower value; viability: measured here: HepG2 viability without parasites
# [2] = EMT-state selective cytotoxicity in co-culture – imaging, PC-3E GFP, TEM4-18 mCherry, primary screen (AID 1345086;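 active = compounds killing one labelled cell type while sparing the other, by normalised counts and ratio limits, not self-fluorescent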;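 for all read-outs here: cells exposed to compound for 72 h before imaging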;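 for red/green cell ratio (normalised): normalised mesenchymal count divided by normalised epithelial count so high means epithelial killing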); conditions: PC-3E GFP / TEM4-18 mCherry co-culture, imaging cell counts, at 1 µM; for red/green cell ratio (normalised): actives lie on both sides, counts scaled to control wells, 1 = unselective
# [3] = blockers of polyQ-driven CASP3 activation – cell-based (AID 1583); conditions: polyglutamine-induced caspase-3 activation, cell assay; stronger effect = higher value;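 tested at 10 µM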
# [4] = yeast 75Q aggregation reduction – 75Q-TubU reporter (AID 1593); conditions: Yeast 75Q polyglutamine aggregation reporter
# [5] = molecular target: Mitogen-activated protein kinase 7 (Homo sapiens) (UniProt Q13164); experiment: Gal4-ERK5 driven luciferase induction – cell-based, HTS, primary screen (AID 1508626;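 active = luciferase signal above three times the same-plate solvent-only control wells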;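 note: luciferase driven by Gal4-ERK5 fusion binding five Gal4 sites before minimal TATA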); conditions: HeLa Gal4-ERK5 transactivation, 18 h, at 5 µM, stronger effect = higher value
# Sequence of Mitogen-activated protein kinase 7 (Homo sapiens) (Q13164 whole entry, looked up, the tested form may be a part): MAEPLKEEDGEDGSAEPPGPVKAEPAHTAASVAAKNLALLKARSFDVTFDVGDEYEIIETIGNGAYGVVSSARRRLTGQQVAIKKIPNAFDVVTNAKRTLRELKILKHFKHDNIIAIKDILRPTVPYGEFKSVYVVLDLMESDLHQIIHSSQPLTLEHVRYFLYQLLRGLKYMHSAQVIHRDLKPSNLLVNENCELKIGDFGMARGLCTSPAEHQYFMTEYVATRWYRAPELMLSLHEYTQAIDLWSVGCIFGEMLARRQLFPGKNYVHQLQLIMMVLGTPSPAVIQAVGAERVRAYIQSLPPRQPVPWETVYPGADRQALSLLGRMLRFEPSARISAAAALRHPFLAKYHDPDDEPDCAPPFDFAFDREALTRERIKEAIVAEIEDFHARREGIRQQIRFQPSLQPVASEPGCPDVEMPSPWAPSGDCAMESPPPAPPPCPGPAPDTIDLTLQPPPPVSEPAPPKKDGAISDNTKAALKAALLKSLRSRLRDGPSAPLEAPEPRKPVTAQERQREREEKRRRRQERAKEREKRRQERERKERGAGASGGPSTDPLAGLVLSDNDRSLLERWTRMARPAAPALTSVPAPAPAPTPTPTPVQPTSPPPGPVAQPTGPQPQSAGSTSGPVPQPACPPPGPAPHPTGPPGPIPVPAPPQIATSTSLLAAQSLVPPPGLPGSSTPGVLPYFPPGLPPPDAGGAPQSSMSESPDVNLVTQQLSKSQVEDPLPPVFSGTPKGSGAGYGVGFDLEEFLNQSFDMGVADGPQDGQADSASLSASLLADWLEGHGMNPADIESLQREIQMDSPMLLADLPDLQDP
# [6] = system: Aerobactin synthetase IucA (Klebsiella pneumoniae); experiment: inhibition of K. pneumoniae IucA enzyme – biochemical, Tocris library, absorbance (AID 1345561; call rule not given here;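 note: 100% = enzyme without compound and 0% = no enzyme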); conditions: purified IucA enzyme assay, absorbance (OD) read-out; stronger effect = lower value;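 tested at 8 µM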
# [7] = viability loss in pontine glioma line – cell-based, SU-DIPG-XVII, MIPE5.0, CellTiter-Glo, qHTS, dose response (AID 1347060; cut-off not given, nearly all actives have AC50 up to about 26 µM;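 note: cells exposed to compound for 48 hours before viability readout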); conditions: CellTiter-Glo ATP luminescence
# [8] = viability loss in pontine glioma line – cell-based, SU-DIPG-XIII, MIPE4.0, CellTiter-Glo, qHTS, dose response (AID 1347061; cut-off not given, nearly all actives have AC50 up to about 37 µM;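 note: cells exposed to compound for 48 hours before readout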); conditions: CellTiter-Glo ATP luminescence
# [9] = viability loss in pontine glioma line – cell-based, JHH-DIPG-1, MIPE4.0, CellTiter-Glo, qHTS, dose response (AID 1347062; cut-off not given, nearly all actives have AC50 up to about 27 µM;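 note: cells exposed to compound for two days before readout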); conditions: JHH-DIPG-1 viability, CellTiter-Glo ATP luminescence
# [10] = viability loss in pontine glioma line – cell-based, SU-DIPG-IV, MIPE4.0, CellTiter-Glo, qHTS, dose response (AID 1347063; cut-off not given, nearly all actives have AC50 up to about 30 µM;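 note: compound exposure lasted 48 hours before the viability readout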); conditions: CellTiter-Glo ATP luminescence
# [11] = viability loss in pontine glioma line – cell-based, SU-DIPG-XIII, MIPE5.0, CellTiter-Glo, qHTS, dose response (AID 1347064; cut-off not given, nearly all actives have AC50 up to about 23 µM;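 note: cells exposed to compound for 48 hours before the viability read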); conditions: CellTiter-Glo ATP luminescence
# [12] = viability loss in pontine glioma line – cell-based, SU-DIPG-XXV, MIPE5.0, CellTiter-Glo, qHTS, dose response (AID 1347065; cut-off not given, nearly all actives have AC50 up to about 26 µM;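 note: cells exposed to compound for 48 hours before ATP readout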); conditions: CellTiter-Glo ATP luminescence
# [13] = growth inhibition of DIPG cells – cell-based, MIPE4.0 library, CellTiter-Glo luminescence, qHTS (AID 1347066; cut-off not given, nearly all actives have AC50 up to about 30 µM;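 note: cells exposed to compound for 48 hours before readout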); conditions: SU-DIPG-VI viability, CellTiter-Glo ATP luminescence
# [14] = JHH-DIPG-1 glioma cell viability, MIPE5.0 library, CellTiter-Glo luminescence, qHTS (AID 1347067; cut-off not given, nearly all actives have AC50 up to about 26 µM;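 note: cells exposed to compound for 48 hours before readout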); conditions: JHH-DIPG-1 glioma viability, CellTiter-Glo ATP luminescence
# [15] = growth inhibition of DIPG cells – cell-based, MIPE5.0 library, qHTS (AID 1347068; cut-off not given, nearly all actives have IC50 up to about 30 µM;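 note: cells exposed to compound for 48 hours before viability readout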); conditions: SU-DIPG-XXV viability
# [16] = viability loss with induced miR-34 in A549 – imaging, A549 dox-inducible miR-34, nuclei and caspase counts, primary screen (AID 1347080;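 active = compounds whose cell count with miR-34 switched on is under 0.7 times the count with it off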); conditions: A549 miR-34 inducible, Hoechst nuclei count, 48 h
# [17] = compounds altering HSF1 focus formation in cells – imaging, Selleck Cancer Library (AID 1347162; in the data active = plate-normalised HSF1 focus index below about 0.46); conditions: human cells, HSF1 nuclear foci imaging, at 10 µM; SSMD: measured here: HSF1 foci SSMD mean; cell count: measured here: cell number; plate-normalised HSF1 focus index: stronger effect = lower value
# [18] = MELAS cybrid and Rieske KO viability enhancers – cell-based, MELAS cybrids, Rieske KO mouse fibroblasts, CellTiter-Glo, primary screen (AID 1508586;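 active = mean z-score across replicates of 1.96 or higher in either the MELAS or the Rieske mutant cell line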;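 note: z relative to plate mean and SD of compound and empty wells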); conditions: low glucose
# [19] = drug combination growth inhibition, ovarian cancer – cell-based, oncology-focused library, rucaparib conditional, profiling panel (AID 1508598); conditions: patient-derived ovarian cancer cells, CellTiter-Glo viability, 144 h, stronger effect = lower value
# [20] = galactose survival enhancers in mitochondrial complex I cybrids – cell-based, galactose medium, ATP luminescence, primary screen (AID 1645843;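 active = z-score of at least 1.8 in each of two replicates, scored against plate mean and spread of sample wells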;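 note: positive z means more ATP and so rescue of galactose-driven cybrid death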); conditions: complex I mutant cybrid cells, 72 h, stronger effect = higher value
# [21] = measured here: epithelial PC-3E GFP cell survival
# [22] = measured here: mesenchymal TEM4-18 mCherry cell survival
compound,measurement,setting,value
O=C(/C=C/c1ccc(O)c(O)c1)OC(Cc1ccc(O)c(O)c1)C(=O)O (configuration not stated),parasite load remaining,[1],107% (inactive)
same,viability,[1],70.8%
same,red/green cell ratio (normalised),[2],1.03 (inactive)
same,normalised cell number,[2]; [21],1.08
same,normalised cell number,[2]; [22],1.12
CCCCC(=O)O[C@]1(C(=O)CO)[C@@H](C)CC2C3CCC4=CC(=O)C=C[C@]4(C)[C@@]3(F)C(O)C[C@@]21C (some centres not stated),parasite load remaining,[1],94.9% (inactive)
same,viability,[1],71%
same,red/green cell ratio (normalised),[2],1.42 (inactive)
same,normalised cell number,[2]; [21],0.8
same,normalised cell number,[2]; [22],1.14
CC(CCC(=O)O)[C@H]1CCC2C3CC[C@@H]4C[C@H](O)CC[C@]4(C)C3CC[C@@]21C (some centres not stated),parasite load remaining,[1],32.1% (inactive)
same,viability,[1],67.3%
same,red/green cell ratio (normalised),[2],0.99 (inactive)
same,normalised cell number,[2]; [21],0.91
same,normalised cell number,[2]; [22],0.89
NC[C@@H]1O[C@H](O[C@@H]2[C@@H](CO)OC(O[C@@H]3[C@@H](O)[C@H](N)C[C@H](N)[C@H]3O[C@H]3O[C@H](CO)[C@@H](O)[C@H](O)[C@H]3N)[C@@H]2O)[C@H](N)[C@@H](O)[C@@H]1O (some centres not stated),parasite load remaining,[1],141% (inactive)
same,viability,[1],87.6%
same,red/green cell ratio (normalised),[2],1.21 (inactive)
same,normalised cell number,[2]; [21],0.93
same,normalised cell number,[2]; [22],1.13
C[C@@H]1O[C@@H](OC[C@H]2OC(Oc3c(-c4ccc(OCCO)c(OCCO)c4)oc4cc(OCCO)cc(O)c4c3=O)[C@H](O)[C@@H](O)[C@@H]2O)[C@H](O)[C@H](O)[C@H]1O (some centres not stated),parasite load remaining,[1],141% (inactive)
same,viability,[1],89.1%
same,red/green cell ratio (normalised),[2],0.94 (inactive)
same,normalised cell number,[2]; [21],1.03
same,normalised cell number,[2]; [22],0.96
CC(=O)Oc1ccc2c(c1)CCC1C2CC[C@@]2(C)C1CC[C@@H]2OC(C)=O (some centres not stated),inhibition,[3],10.6%
same,score,[4],-0.45
same,parasite load remaining,[1],102% (inactive)
same,viability,[1],70.5%
same,red/green cell ratio (normalised),[2],0.86 (inactive)
same,normalised cell number,[2]; [21],1.29
same,normalised cell number,[2]; [22],1.12
NC(Cc1ccc(F)cc1)C(=O)O (configuration not stated),inhibition,[3],10.4%
same,score,[4],1.23
same,red/green cell ratio (normalised),[2],0.96 (inactive)
same,normalised cell number,[2]; [21],0.88
same,normalised cell number,[2]; [22],0.84
same,luciferase signal,[5],100 AU (inactive)
NC(=O)Nc1sc(-c2ccc(F)cc2)cc1C(N)=O,parasite load remaining,[1],72.5% (inactive)
same,viability,[1],79.5%
same,remaining activity,[6],122% (inactive)
same,AC50,[7],9.34 µM (active)
same,AC50,[8],11.8 µM (active)
same,AC50,[9],4.69 µM (active)
same,AC50,[10],1.05 µM (active)
same,AC50,[11],20.9 µM (active)
same,AC50,[12],7.42 µM (active)
same,AC50,[13],16.6 µM (active)
same,AC50,[14],5.9 µM (active)
same,IC50,[15],14.8 µM (active)
same,fold change,"[16]; stronger effect = lower value, cell number ratio, induced over uninduced",0.943 (inactive) and 1.1 (inactive)
same,fold change,[16]; measured here: relative caspase fold change +Dox/-Dox,0.476 and 0.704
same,cell count,"[16]; measured here: total cells with miR-34 induction, stronger effect = lower value",1490 and 2380
same,cell count,[16]; measured here: total cells without miR-34 induction,1580 and 2160
same,SSMD,[17],-1.15
same,cell count,[17],6750
same,plate-normalised HSF1 focus index,[17],0.95 (inactive)
same,z-score,"[18]; MELAS cybrid survival, CellTiter-Glo 48 h, stronger effect = higher value",0.0212 (inactive)
same,z-score,"[18]; Rieske KO mouse fibroblast survival, CellTiter-Glo 72 h",0.196
same,viability,"[19]; at 0.000305 µM, OCI-C5x cells, with rucaparib 10 µM, 100% = cells with rucaparib alone",113% (inactive)
same,viability,"[19]; at 0.000305 µM, OCI-C5x cells, without rucaparib",127% (inactive)
same,viability,"[19]; at 0.000305 µM, OCI-P5x cells, with rucaparib 20 µM, 100% = cells with rucaparib alone",116% (inactive)
same,viability,"[19]; at 0.000305 µM, OCI-P5x cells, without rucaparib",109% (inactive)
same,viability,"[19]; at 0.00122 µM, OCI-C5x cells, with rucaparib 10 µM, 100% = cells with rucaparib alone",118% (inactive)
same,viability,"[19]; at 0.00122 µM, OCI-C5x cells, without rucaparib",126% (inactive)
same,viability,"[19]; at 0.00122 µM, OCI-P5x cells, with rucaparib 20 µM, 100% = cells with rucaparib alone",106% (inactive)
same,viability,"[19]; at 0.00122 µM, OCI-P5x cells, without rucaparib",106% (inactive)
same,viability,"[19]; at 0.00488 µM, OCI-C5x cells, with rucaparib 10 µM, 100% = cells with rucaparib alone",124% (inactive)
same,viability,"[19]; at 0.00488 µM, OCI-C5x cells, without rucaparib",131% (inactive)
same,viability,"[19]; at 0.00488 µM, OCI-P5x cells, with rucaparib 20 µM, 100% = cells with rucaparib alone",105% (inactive)
same,viability,"[19]; at 0.00488 µM, OCI-P5x cells, without rucaparib",104% (inactive)
same,viability,"[19]; at 0.0195 µM, OCI-C5x cells, with rucaparib 10 µM, 100% = cells with rucaparib alone",115% (inactive)
same,viability,"[19]; at 0.0195 µM, OCI-C5x cells, without rucaparib",108% (inactive)
same,viability,"[19]; at 0.0195 µM, OCI-P5x cells, with rucaparib 20 µM, 100% = cells with rucaparib alone",102% (inactive)
same,viability,"[19]; at 0.0195 µM, OCI-P5x cells, without rucaparib",101% (inactive)
same,viability,"[19]; at 0.0781 µM, OCI-C5x cells, with rucaparib 10 µM, 100% = cells with rucaparib alone",115% (inactive)
same,viability,"[19]; at 0.0781 µM, OCI-C5x cells, without rucaparib",109% (inactive)
same,viability,"[19]; at 0.0781 µM, OCI-P5x cells, with rucaparib 20 µM, 100% = cells with rucaparib alone",102% (inactive)
same,viability,"[19]; at 0.0781 µM, OCI-P5x cells, without rucaparib",98.9% (active)
same,viability,"[19]; at 0.313 µM, OCI-C5x cells, with rucaparib 10 µM, 100% = cells with rucaparib alone",124% (inactive)
same,viability,"[19]; at 0.313 µM, OCI-C5x cells, without rucaparib",105% (inactive)
same,viability,"[19]; at 0.313 µM, OCI-P5x cells, with rucaparib 20 µM, 100% = cells with rucaparib alone",95.8% (active)
same,viability,"[19]; at 0.313 µM, OCI-P5x cells, without rucaparib",93% (active)
same,viability,"[19]; at 1.25 µM, OCI-C5x cells, with rucaparib 10 µM, 100% = cells with rucaparib alone",125% (inactive)
same,viability,"[19]; at 1.25 µM, OCI-C5x cells, without rucaparib",104% (inactive)
same,viability,"[19]; at 1.25 µM, OCI-P5x cells, with rucaparib 20 µM, 100% = cells with rucaparib alone",92.8% (active)
same,viability,"[19]; at 1.25 µM, OCI-P5x cells, without rucaparib",87.7% (active)
same,viability,"[19]; at 5 µM, OCI-C5x cells, with rucaparib 10 µM, 100% = cells with rucaparib alone",95.3% (active)
same,viability,"[19]; at 5 µM, OCI-C5x cells, without rucaparib",67.2% (active)
same,viability,"[19]; at 5 µM, OCI-P5x cells, with rucaparib 20 µM, 100% = cells with rucaparib alone",39% (active)
same,viability,"[19]; at 5 µM, OCI-P5x cells, without rucaparib",60.3% (active)
same,z-score,[20],0.96 (inactive)

# — PubChem BioAssay
